Screens from PubChem.
Rows were chosen to be rich in hits. Some 6.8% of all compounds tested hit in one or more screens of this group.
TSG101-PTAP inh = qHTS Assay for Iinhibitors of HIV-1 Budding by Blocking the Interaction of PTAP/TSG101 | Tumor susceptibility gene 101 protein (Homo sapiens), Q99816 | Fluorescence polarization, FITC-PTAP peptide / Tsg101 binding | Potency, µM (top dose mostly 115 µM), actives largely listed as inhibitors | 340,000 tested, under 10 active | AID 493005, 2010; active = well fitted inhibition curve with a large enough effect in the main read-out, with a control signal flat, not every such curve was filed as active; inconclusive = small, poorly fitted or top-dose-only effect, or effect the other way, or a change in a side signal; inactive = no such curve, though single readings can be large or run the other way
Target sequence (Q99816 whole entry, looked up): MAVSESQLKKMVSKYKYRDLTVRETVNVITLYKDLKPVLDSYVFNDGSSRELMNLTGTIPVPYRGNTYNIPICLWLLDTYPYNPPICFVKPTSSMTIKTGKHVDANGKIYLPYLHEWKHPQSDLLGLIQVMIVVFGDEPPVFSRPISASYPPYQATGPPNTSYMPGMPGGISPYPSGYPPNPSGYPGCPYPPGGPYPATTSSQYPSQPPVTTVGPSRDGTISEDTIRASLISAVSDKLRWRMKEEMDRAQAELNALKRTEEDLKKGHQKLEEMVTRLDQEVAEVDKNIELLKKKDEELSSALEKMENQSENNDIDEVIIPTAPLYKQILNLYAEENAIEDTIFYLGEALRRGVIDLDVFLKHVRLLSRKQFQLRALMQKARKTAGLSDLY
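Fluorescence anisotropy tracks displacement of a FITC-tagged PTAP peptide (50 nM) from the Tsg101 binding domain (10 uM), following a 20 min room-temperature incubation at pH 7.5.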
PINK1 expr mod = A Quantitative High throughput Screen to Identify Chemical Modulators of PINK1 Expression. AID 624263, 2012. PINK1 immunofluorescence, high-content cytometry, 24 h. 410,000 tested, 0.2% active. Potency, µM (series often up to 76.6 µM), hits mostly activators; active = well fitted activation curve with a large enough effect; inconclusive = small, poorly fitted or top-dose-only effect; cell line not stated here; note: nearly all actives have a fitted effect of over 65% in size
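Decision-based qHTS: stable cells, 24 h exposure to five compound concentrations, CCCP as control. Fixed cells stained for PINK1 plus nuclear, mitochondrial and cell markers, cytometer read.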
SW480 rerep = A quantitative high throughput screen for small molecules that induce DNA re-replication in SW480 colon adenocarcinoma cells | 340,000 tested, 1.8% active | AID 624297, 2012 | Potency, µM (top dose mostly 46.1 µM), usual class: activators | SW480 DNA re-replication, Hoechst DNA content imaging, 48 h; note: nearly all actives have a fitted effect of over 55% in size
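Hoechst fluorescence of nuclei (405 nm excitation, 500-530 nm emission) measured by plate-scanning imager after 48 hr compound exposure at 37 C; re-replication scored as increased number of nuclei with elevated intensity.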
KB-V1 cytotox = qHTS assay for MDR1-selective chemotherapeutics: Primary screen using the drug-selected MDR subline cells KB-V1 | KB-V1 MDR cells viability, CellTiter-Glo, 72 h | 400,000 tested, 3.4% active | Potency, µM (top dose mostly 46.1 µM), usual class: cytotoxic; note: nearly all actives have a fitted effect of over 60% in size
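KB-V1 MDR subline cells in DMEM (phenol-red free, 10% FBS) exposed to compounds in qHTS concentration series for 72 h at 37 degrees C. Viability read by CellTiter-Glo luminescence; concentration-effect curves fitted after normalization and correction.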
KB-3-1 tox = qHTS assay for MDR1-selective chemotherapeutics: Primary screen using the parental adenocarcinoma cell KB-3-1. KB-3-1 viability, CellTiter-Glo ATP luminescence, 72 h. Potency, µM (doses to about 46.1 µM), usual class: cytotoxic. 400,000 tested, 1.4% active. AID 1347075, 2019; note: nearly all actives have a fitted effect of over 60% in size
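Parental KB-3-1 adenocarcinoma cells in phenol-red-free DMEM with 10% FBS were pin-treated with compounds at several concentrations, incubated 72 h at 37 °C, and viability read by CellTiter-Glo luminescence; concentration-effect curves were fitted after normalization.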
MCF10A rerep = A quantitative high throughput screen for small molecules that induce DNA re-replication in MCF 10a normal breast cells. Potency, µM (highest dose often 46.1 µM), hits mostly activators. MCF 10A DNA re-replication, Hoechst nuclear intensity, 48 h. 350,000 tested, 2.9% active. AID 624296, 2012; note: nearly all actives have a fitted effect of over 50% in size
Each line names hits and unclear results; the compound was inactive in the other large screens. Unless noted, calls come from the whole dose curve; as a rule, active = well fitted curve in the direction sought with a large enough effect; inconclusive = small, poorly fitted or top-dose-only effect, or another doubt; inactive = no such curve, though single readings can be large; an effect the other way counts as inactive or inconclusive.

CC(=O)c1cccc(-c2ccnc3c2CC(C(=O)NCc2ccccc2)O3)c1 (stereo not given)	KB-3-1 tox inconclusive (no result: TSG101-PTAP inh, SW480 rerep, MCF10A rerep)
Cc1ccc2cc(CN(Cc3ccco3)C(=S)NCC3CCCO3)c(=O)[nH]c2c1C (stereo not given)	KB-V1 cytotox 4.11µM, MCF10A rerep inconclusive
CN(c1ccccc1)c1cc(Br)nc(Br)c1	KB-V1 cytotox 21µM, KB-3-1 tox inconclusive
O=C(NCC1CCCO1)c1ccc(S(=O)(=O)N2CCC(c3nc4ccc(Cl)cc4[nH]3)CC2)cc1 (stereo not given)	none
COc1ccc(NC(=O)c2sc(=O)n(Cc3cccc(C(F)(F)F)c3)c2C)cc1OC	KB-V1 cytotox inconclusive, KB-3-1 tox 8.2µM (no result: TSG101-PTAP inh, SW480 rerep, MCF10A rerep)
O=C(NCc1cccs1)c1nc2c(nnn2Cc2ccc(F)cc2)c(=O)[nH]1	KB-V1 cytotox 23.1µM (no result: TSG101-PTAP inh)
Cc1ccc(-n2nc(-c3ccccc3)c3cnc4cc5c(cc4c32)OCO5)cc1C	none (no result: TSG101-PTAP inh, SW480 rerep, MCF10A rerep)
CCOC(=O)N1CCN(Cc2ccc3c(c2)CN(C(=O)c2ccc4ncccc4c2)CCO3)CC1	none (no result: TSG101-PTAP inh, SW480 rerep, KB-V1 cytotox, KB-3-1 tox, MCF10A rerep)
CCc1ccc(C(=O)c2cn(CC(=O)Nc3cc(OC)ccc3OC)c3ccc(Cl)cc3c2=O)cc1	none (no result: TSG101-PTAP inh, SW480 rerep, MCF10A rerep)
Cc1ccc(O)c(CP(=O)(c2ccccc2)c2ccccc2)c1	KB-V1 cytotox inconclusive
O=C(NCC(c1cccs1)N1CCOCC1)c1cc(S(=O)(=O)N2CCOCC2)c(Cl)cc1Cl (stereo not given)	SW480 rerep inconclusive
Cc1ccc(N2CCN(C(=O)C3CCN(c4ncnc5c4nc4n5CCCCC4)CC3)CC2)c(C)c1	none (no result: TSG101-PTAP inh, SW480 rerep, KB-V1 cytotox, KB-3-1 tox, MCF10A rerep)
O=C(N/N=C/C=C\c1ccccc1[N+](=O)[O-])c1cc(-c2ccc3ccccc3c2)n[nH]1	SW480 rerep 8.2µM, MCF10A rerep 10µM
CCc1ccc(S(=O)(=O)c2nnn(-c3cccc(C)c3)c2N)cc1	none (no result: TSG101-PTAP inh, SW480 rerep, MCF10A rerep)
CCOc1ccc(NC(=O)CN(c2ccc([N+](=O)[O-])cc2)S(=O)(=O)c2ccccc2)cc1	PINK1 expr mod inconclusive, KB-V1 cytotox 7.3µM
Cc1nn(Cc2ccccc2Cl)c(C)c1NC(=O)c1cc(-c2ccc(F)cc2)on1	PINK1 expr mod inconclusive, MCF10A rerep 4.11µM
COc1cc(/C=N/O)cc(Br)c1OCc1ccc(Cl)cc1	SW480 rerep inconclusive, MCF10A rerep 18µM
Clc1ccc(C2=Nn3c(Cn4nnc5ccccc54)nnc3SC2)cc1	KB-V1 cytotox inconclusive
CCN(Cc1ccccc1)C(c1cccc(C#N)c1)c1nnnn1C(C)(C)C (stereo not given)	KB-V1 cytotox 13µM
COC(=O)c1scc(-c2ccc(C)cc2)c1S(=O)(=O)Nc1ccc(F)cc1F	none (no result: TSG101-PTAP inh, SW480 rerep, MCF10A rerep)
Cc1ccc(-c2nnc3ccc(SCC(=O)N4CCCc5ccccc54)nn23)cc1	KB-V1 cytotox 16.4µM
CC(=Nc1ccccc1)C1=C(O)C(Cc2ccc(F)cc2)NC1=O (stereo not given)	KB-V1 cytotox inconclusive, KB-3-1 tox 1.84µM (no result: TSG101-PTAP inh, SW480 rerep, MCF10A rerep)
CC(C)(C)n1[nH]c2c3c(ccc2c1=O)C(=O)c1ccccc1C3=O	SW480 rerep 12µM, KB-V1 cytotox inconclusive, KB-3-1 tox inconclusive
O=C(C1CCCN(c2ncnc3c2nc2n3CCCCC2)C1)N1CCN(c2ccc(Cl)cc2)CC1 (stereo not given)	SW480 rerep inconclusive, KB-3-1 tox 16µM
Cc1nn(Cc2ccccc2)c(C)c1NC(=O)c1cccs1	SW480 rerep inconclusive
COc1nc(OC)nc(N2CCC(C(=O)NC3CCCCCC3)CC2)n1	KB-V1 cytotox 10.3µM
